Source: PubChem BioAssay
Sfp PPTase inh: qHTS Assay for Inhibitors of Bacillus subtilis Sfp phosphopantetheinyl transferase (PPTase); 4'-phosphopantetheinyl transferase ffp (Bacillus subtilis), Q9F4F7; Biochemical Sfp PPTase activity, qHTS; Potency, µM, without a hit: largest response in the series, negative = inhibition, hits mostly inhibitors; 3.5% of 310,000 active;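 further: the enzyme is Sfp with the accession as filed and its product quenches rhodamine fluorescence; potency means the concentration at half of the fitted maximal effect; 0% = enzyme reaction without inhibitor and -100% = no enzyme wells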
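Buffer: 50 mM Hepes-Na pH 7.6, 10 mM MgCl2, 0.01% Nonidet P-40, 0.01% BSA. Enzyme 15 nM, pre-exposed to compound 15 min; substrates then added and fluorescence change tracked over 30 min.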
ALDH1A1 inh: qHTS Assay for Inhibitors of Aldehyde Dehydrogenase 1 (ALDH1A1) | Potency, µM (doses to about 75.3 µM), inactives show at the highest dose activity, negative = inhibition, actives largely listed as inhibitors | 7.3% of 220,000 active | Purified ALDH1A1, NADH fluorescence, propionaldehyde substrate; active means well fitted inhibition curve with a large enough effect, not every such curve was filed as active; inconclusive means small, poorly fitted or top-dose-only effect, or another doubt; inactive means no such curve, though single readings can be large or run the other way;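 further: potency means the concentration at half of the fitted maximal effect; plate controls were no enzyme wells and a reference inhibitor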
G9a inh: qHTS Assay for Inhibitors of Histone Lysine Methyltransferase G9a; 8.8% of 350,000 active; Histone-lysine N-methyltransferase EHMT2 (Homo sapiens), Q96KQ7; G9a H3K9 monomethylation, AlphaScreen, 2 h; Potency, µM (titrated, usually from 102 µM), without a hit: at the highest dose activity, negative = inhibition, actives largely listed as inhibitors; AID 504332, 2011; further: potency means the concentration at half of the fitted maximal effect; on the % scale 0 is the no-effect control and ±100 the full control effect; nearly all actives have a fitted effect of over 75% in size
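Compounds were preincubated with 20 nM G9a for 15 min, after which biotinylated H3K9 peptide (500 nM) and SAM (20 uM) started a 2 h room-temperature reaction. Monomethylated product was quantified by antibody-based AlphaScreen chemiluminescence.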
KDM4E inh: qHTS Assay for Inhibitors of Human Jumonji Domain Containing 2E (JMJD2E); JMJD2E catalytic domain, FDH-coupled NADH fluorescence (FDH is formaldehyde dehydrogenase); AID 2147, 2009; Potency, µM (series often up to 57.1 µM), for the others: top-dose activity change, negative = inhibition, usual class: inhibitors; 1.6% of 230,000 active; active means well fitted inhibition curve with a large enough effect, not every such curve was filed as active; inconclusive means small, poorly fitted or top-dose-only effect, or another doubt; inactive means no such curve, though single readings can be large or run the other way;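 further: potency means the concentration at half of the fitted maximal effect; 0% = wells with enzyme and -100% = buffer wells without enzyme; nearly all actives have a fitted effect of over 50% in size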
Target sequence (B2RXH2 1-337 limits assumed): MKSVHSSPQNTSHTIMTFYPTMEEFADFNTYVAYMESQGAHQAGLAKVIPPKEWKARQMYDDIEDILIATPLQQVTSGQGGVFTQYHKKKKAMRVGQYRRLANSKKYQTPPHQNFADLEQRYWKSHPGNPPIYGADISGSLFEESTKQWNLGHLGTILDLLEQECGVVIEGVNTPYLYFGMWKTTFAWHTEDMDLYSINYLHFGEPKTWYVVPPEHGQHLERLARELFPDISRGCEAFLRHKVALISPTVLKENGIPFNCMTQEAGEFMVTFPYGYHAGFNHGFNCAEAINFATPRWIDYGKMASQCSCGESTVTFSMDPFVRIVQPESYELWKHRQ
LMNA splice mod: qHTS Assay for Modulators of Lamin A Splicing. HeLa LMNA splicing GFP/RFP minigene ratio, 48 h. Potency, µM (top dose mostly 46.1 µM), without a hit: top-dose ratio change, negative = inhibition, most hits filed as inhibitors. 0.01% of 200,000 active. AID 1487, 2009; active means well fitted inhibition curve with a large enough effect in the signal ratio, with a control signal flat, not every such curve was filed as active; inconclusive means small, poorly fitted or top-dose-only effect, or effect the other way, or a change in a side signal; the % refers to the signal ratio; further: potency means the concentration at half of the fitted maximal effect; on the % scale 0 is the no-effect control and ±100 the full control effect
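Read-out is the ratio of GFP to DsRed2 object intensity, acquired by 488 nm laser-scanning cytometry on HeLa lamin A-EGFP minigene reporter cells. Compound incubation 48 hrs at 37 °C in Opti-MEM with 2% FBS; DMSO 0.5% final.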
miR-21 act: qHTS Assay for Modulators of miRNAs and/orActivators of miR-21; 340,000 tested, under 10 active; HeLa miR-21 FLuc reporter, luciferase, 48 h; Potency, µM (series often up to 38.3 µM), for inactives: top-dose activity change, positive = activation, actives largely listed as activators;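 further: % of control where 0% means no effect; miR-21 action dims this reporter so a rising signal means less miR-21 action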
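HeLa miR-21-FLuc reporter line, endogenous miR-21; 2000 cells/well in DMEM/10% FBS; compound titration up to ~40uM final, 48 h, 37 degree Celsius; luciferase detection reagent, 15 min lysis, CCD luminescence.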
An asterisk follows results filed as active; u = inconclusive; x = no result shown; [ ] = dose if it differs, or a comment. Hits are enriched below; roughly 13% of the tested compounds scored in any of these assays. Unless noted, the call rests on the fitted dose curve; in most records, active means well fitted curve in the direction sought with a large enough effect; inconclusive means small, poorly fitted or top-dose-only effect, or another doubt; inactive means no such curve, though single readings can be large; an effect the other way counts as inactive or inconclusive.

SMILES	Sfp PPTase inh	ALDH1A1 inh	G9a inh	KDM4E inh	LMNA splice mod	miR-21 act
COc1ccc(-n2c(SC)nc(O)c(Cc3ccccc3)c2=O)cc1	0%	u	40µM*	1%	-1%	-5%
Cc1cc(Cl)cc(C)c1OCCOCCNCc1ccccc1	-18%	x	x	x	x	0%
CC1CC(C)(C)CC2(C1)NC(=O)N(CC(=O)N1CCN(S(=O)(=O)c3cccs3)CC1)C2=O (stereo unspecified)	x	x	-13%[59 µM]	x	x	x
COc1cc(Cl)c(C)cc1NC(=O)CCc1c(C)nc2cc(-c3cccc(F)c3)nn2c1C	x	x	3%[59 µM]	x	x	-1%
CCN1CCN(C(=S)NC(=O)c2cccs2)CC1	-24%	x	50µM*	x	x	-3%
O=C1CC(N2CCN(c3ccc(F)cc3)CC2)C(=O)N1c1ccc(F)cc1 (stereo unspecified)	7%	x	x	x	x	-1%
COc1ccc(CCNC(=O)c2c(O)nc3c(C)cccn3c2=O)cc1	x	x	1%[59 µM]	x	x	0%
CCCCNC(=S)N/N=C1\C(=O)c2cccc3cccc1c23	15%	13µM*	9%	12%	5%	-1%
CCCOc1ccc(N2C(=O)CC(N3CCCC(C(=O)N4CCCC4)C3)C2=O)cc1 (stereo unspecified)	11%	18µM*	u	-2%	-5%	-4%
O=C(Nc1ccccc1C(=O)O)c1cncc(Br)c1	-11%	14µM*	4.5µM*	-3%	-2%	-11%
COc1ccc(Cc2n[nH]c(=O)c3ccccc23)cc1OC	13%	7%	-9%	10%	-17%	-21%
Cc1ccc2c(CN3CCCCC3)cc(=O)oc2c1C	0%	x	-20%	x	x	-46%
CCC(C)[C@H](Nc1nc(-c2ccccc2)nc2c1oc1ccccc12)C(=O)O (stereo partly specified)	22%	0.79µM*	-2%[0.501 µM]	7%	1%[0.0737 µM]	2%
COc1ccc2c(c1)c(CC(=O)Nc1cccc(F)c1C)c(C)n2C(=O)c1ccc(Cl)cc1	x	x	23%[59 µM]	x	x	-8%
COc1ccc(NC(=O)C(c2ccccn2)N(C(C)=O)c2ccc(C)cc2)cc1 (stereo unspecified)	-4%	6%	-19%	-2%	-3%	-24%
CN1/C(=C\C(=O)C[n+]2ccc3ccccc3c2)C(C)(C)c2ccccc21	-5%	5%	-4%	-8%	u	29%
COc1ccc(CC2SC(=Nc3ccc(F)cc3)NC2=O)cc1 (stereo unspecified)	3%	-1%	56µM*	1%	x	-8%
CCO/C(C)=C1/SC(=S)NC1=O	32µM*	x	u	-11%	x	0%
CCc1nc(Nc2ccccc2F)c2oc3ccccc3c2n1	6%	x	50µM*	x	x	-16%
O=C(COc1ccccc1F)N1N=C(c2cccs2)CC1c1ccco1 (stereo unspecified)	x	x	50µM*	x	x	x
Cc1nc2cc(NC(=O)N3CCN(c4ccccn4)CC3)ccc2o1	13%	5%	-2%[59 µM]	u	-4%	-11%
CC(=O)c1ccc(NC(=O)CNC2CCCCC2)cc1	u	x	79µM*	x	x	-1%
O=C(NC(=S)Nc1cccc([N+](=O)[O-])c1)c1ccccc1	45µM*	x	-16%[59 µM]	-3%	x	-51%
CCc1cc(C(=O)c2ccc(OC)cc2)c(NC(=O)CN2CCCC2)s1	-12%	10µM*	x	u	x	-3%
CC1CCN(Cc2nnnn2CCCC(=O)NCCc2cnn(C)c2)CC1	10%	x	8%	x	x	-2%
COc1ccc(C(=O)NCc2nnc(SCC(=O)N3CCCC3)o2)cc1OC	-4%	x	x	x	x	2%
